# Experimental data published in PMC4336329 (PLoS ONE, 2015).
# The whole screen tested about 310,000 compounds, of which about 14,000 (4.5%) showed an effect of 50% or more. Effects have a minus sign here. This is one part of a sample in which strong results are shown more often than they occur.
# Molecular target: human ether-à-go-go-related gene (hERG) potassium channel (human, UniProt Q12809)
# Experiment: primary screen, population patch clamp on CHO cells stably expressing hERG; higher = less effect of the substance
# 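Also: peak tail current of the secondary pulse compared with the same well before compound.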
# human ether-à-go-go-related gene (hERG) potassium channel, sequence (Q12809 whole entry, looked up): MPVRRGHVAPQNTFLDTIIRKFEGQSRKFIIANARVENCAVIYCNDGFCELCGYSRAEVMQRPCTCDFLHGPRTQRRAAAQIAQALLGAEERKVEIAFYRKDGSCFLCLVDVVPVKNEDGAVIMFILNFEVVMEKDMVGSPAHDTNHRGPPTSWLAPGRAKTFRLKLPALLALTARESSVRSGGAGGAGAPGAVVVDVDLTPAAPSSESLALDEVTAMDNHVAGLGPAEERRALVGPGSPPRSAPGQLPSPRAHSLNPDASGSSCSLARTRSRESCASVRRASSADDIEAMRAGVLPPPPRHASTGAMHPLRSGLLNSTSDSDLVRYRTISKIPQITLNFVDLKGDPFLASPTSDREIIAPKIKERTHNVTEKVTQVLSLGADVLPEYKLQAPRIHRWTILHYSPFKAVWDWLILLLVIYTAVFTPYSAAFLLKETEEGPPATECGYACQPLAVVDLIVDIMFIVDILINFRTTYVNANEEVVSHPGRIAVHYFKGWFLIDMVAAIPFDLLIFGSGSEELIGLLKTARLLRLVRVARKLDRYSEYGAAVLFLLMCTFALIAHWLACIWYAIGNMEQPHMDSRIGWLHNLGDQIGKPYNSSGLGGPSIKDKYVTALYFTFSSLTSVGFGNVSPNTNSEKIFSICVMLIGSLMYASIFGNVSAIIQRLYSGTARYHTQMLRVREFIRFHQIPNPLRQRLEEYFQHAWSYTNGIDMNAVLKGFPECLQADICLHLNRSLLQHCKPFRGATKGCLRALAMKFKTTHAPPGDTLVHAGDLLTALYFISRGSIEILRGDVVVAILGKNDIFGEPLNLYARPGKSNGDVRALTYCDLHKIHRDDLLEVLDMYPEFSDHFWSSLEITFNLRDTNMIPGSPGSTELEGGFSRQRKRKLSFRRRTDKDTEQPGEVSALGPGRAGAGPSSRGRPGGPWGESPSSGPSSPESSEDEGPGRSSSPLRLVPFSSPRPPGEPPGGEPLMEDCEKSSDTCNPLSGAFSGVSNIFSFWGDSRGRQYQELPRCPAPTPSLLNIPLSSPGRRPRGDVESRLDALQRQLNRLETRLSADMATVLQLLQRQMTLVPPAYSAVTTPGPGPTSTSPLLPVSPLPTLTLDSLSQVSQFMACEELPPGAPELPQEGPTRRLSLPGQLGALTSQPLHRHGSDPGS
row,SMILES,"hERG current change (%, negative = inhibition) at 10uM [%]"
1,CCOC(=O)c1c(CN2CCOCC2)n(-c2ccccc2)c2ccc(O)cc12,-69.2
2,COc1cccc2cc(C(=O)NCc3ccco3)c(=O)oc12,2.32
3,O=C(Nc1cccc(Cl)c1N1CCCC1)c1ccc(Br)o1,-5.58
4,COc1ccc2nc(NC(=O)CS(=O)(=O)Cc3ccccc3)sc2c1,23.2
5,O=C(Nc1cccc(Cl)c1)NC1CC2CCC1C2 (centres unmarked),9.69
6,Cc1ccccc1NC(=O)Cn1c(NCC(C)O)nc2ccccc21 (centres unmarked),-2.11
7,CCc1ccccc1N(CC(=O)NCc1ccco1)C(=O)CCC(=O)Nc1ccccn1,-7.41
8,COC(=O)N1C(=O)[C@](c2ccccc2)(C(C)C)N1C(=O)OC,12.2
9,CCCCCOC(=O)c1ccc(N2C(=O)C3C4C=CC(C4)C3C2=O)cc1 (centres unmarked),-6.84
10,O=C(NCc1nc2ccccc2[nH]1)C1=C[C@@H](c2csc3ccccc23)C[C@@H](OCCCCO)O1,-29.6
11,COc1ccc(-c2csc(N(Cc3ccco3)C(=O)c3cccs3)n2)cc1,-3.17
12,C/C(=N\NC(=O)c1ccccc1O)c1cccc(NC(=O)c2ccccc2)c1,-0.335
13,CN1CCN(C(=O)C2=C[C@H](c3coc4ccccc4c3=O)C[C@H](OCCCCO)O2)CC1,-20.3
14,CCC(=O)Nc1nc(CC(=O)Nc2ccccc2)cs1,18.2
15,O=C(COC(=O)c1ccc(O)cc1)NC1CCCCCC1,7.22
16,COc1ccc(N2CCN(c3ccc(NC(=O)C4CCCCC4)cc3C#N)CC2)cc1,15.2
17,CCCCOC(=O)C[N+](C)(C)CCOC1CC2CCC1(C)C2(C)C.[Br-] (centres unmarked),-52.7
18,CCS(=O)(=O)NCC(c1cccnc1)N1CCN(c2ccc(F)cc2)CC1 (centres unmarked),-7.91
19,CC1CCN(CCCNC(=O)c2cc3sccc3n2C)CC1,-57.3
20,CC(=O)O/N=C(/c1nonc1N)N1CCN(c2ccc([N+](=O)[O-])cc2Cl)CC1,-33.9
21,O=C(CCN1C(=O)c2ccccc2C1=O)Nc1ccc(F)cc1,-6

row,SMILES,"hERG current change (%, negative = inhibition) at 10uM [%]"
1,CN(C)S(=O)(=O)c1cc(NC(=O)CSc2cccc[n+]2[O-])ccc1Cl,9.64
2,O=C(Nc1nnc(C2=COCCO2)o1)c1ccc(S(=O)(=O)N2CCCC2)cc1,17.2
3,CCN(CC)S(=O)(=O)c1ccc(N2CCOCC2)c(NC(=O)c2cccc3c(=O)c(C)c(-c4ccccc4)oc23)c1,-55
4,COc1ccc(CCN2C(=O)C(C)=C(C)C2=O)cc1OC,11.7
5,O=C1CC(N2CCN(c3ccc(O)cc3)CC2)C(=O)N1Cc1cccs1 (centres unmarked),-7.15
6,CN(CCc1ccccn1)C(=O)c1cccnc1Oc1ccc(Cl)cc1,-19.5
7,COc1ccccc1C(CCNCc1ccccc1)c1ccc(OC(C)C)cc1 (centres unmarked),-59.3
8,O=C(CSc1nc2c(sc3ccccc32)c(=O)n1Cc1ccco1)NCC1CCCO1 (centres unmarked),-13.9
9,O=C(CN1CCN(C(=O)C2CCCO2)CC1)Nc1ccc(Br)cc1 (centres unmarked),-70
10,COc1ccc(C(NC(=O)CNC(C)=O)C(=O)Nc2ccc(C(C)C)cc2)cc1 (centres unmarked),-5.76
11,CC1=C/C(=C\C=C(C#N)C#N)N(C)c2ccccc21,9.34
12,COC(=O)CSc1nc(NC(C)=O)nc(C)c1Br,9.72
13,C=CCn1cc(C(=O)OCC)c(=O)c2ccc(F)cc21,5.56
14,Cc1cccc(NC(=O)CSc2ccc(-c3ccco3)nn2)c1,-59.5
15,COc1ccc(C(CNC(=O)c2cccc(S(=O)(=O)Nc3ccc(C)cc3)c2)N2CCCCC2)cc1 (centres unmarked),-30.7
16,CC(NC(=O)Cn1cnnn1)C12CC3CC(CC(C3)C1)C2 (centres unmarked),7.75
17,CCOc1ccc(CCNC(=O)COC(=O)C2CC2)cc1OCC,3.41
18,Cc1ccc2nc3c(c(N)c2c1)CCN3c1ccccc1.O=C(O)C(=O)O,-35.4
19,COc1ccc2oc(=O)c(C(=O)N3c4ccccc4CC3C)cc2c1 (centres unmarked),-21.6
20,O=C(c1cc(COc2c(F)cccc2F)on1)N1CCC(c2ccccc2F)C1 (centres unmarked),20.4
